Experimental data published in PubChem BioAssay AID764 (NMMLSC, 2007).
About 220 (0.12%) of roughly 190,000 compounds were called active. Roughly 2% stayed inconclusive and do not appear here. The entries come from a sample that favours actives as a whole. Values without a mark were called inactive.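 The calls were made as follows: active = GTP binding at least 20 percentage points away from the 100% baseline, in either direction, so actives lie on both sides; inconclusive = Compound likely fluorescent itself, or too few beads counted; inactive = the rest.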

Each compound was assayed against Ras-related C3 botulinum toxin substrate 1 (Homo sapiens) (UniProt P63000) (assay: activated Rac1 mutant nucleotide binding changes – biochemical, bead-based flow cytometry, multiplex, fluorescent GTP, primary screen (AID 764)). Conditions: GST-Rac1 activated beads, at 10 µM, actives lie on both sides, 100% means binding = to untreated wells.

SMILES	percent activity (GTP binding) [%]
CCOc1ccc(CCN2C(=O)c3cccnc3C2=O)cc1OCC	97
CC(C)(C)CN1CCNC(=O)C1CC(=O)NC1Cc2ccccc2C1 (stereo not given)	91
O=C(c1ccncc1)N1CCN(c2ccc3ccccc3n2)CC1	98
CCC(=O)Nc1ccc(Nc2nc(Cl)nc(Nc3ccc(NC(=O)CC)cc3)n2)cc1	94
Cc1ccc(CN(Cc2cccnc2)C(=S)Nc2cc(Cl)ccc2C)cc1	95
COc1ccc(CCNC(=O)CN(c2ccccc2)S(C)(=O)=O)cc1	97
CC(=O)NC1(c2ccc(F)cc2)CCN(C(=O)c2c(F)cccc2F)CC1	92
COCCCNC(NC(=O)c1ccc(OC)cc1)C(Cl)(Cl)Cl (stereo not given)	95
CCN(CC)S(=O)(=O)c1ccc(N2CCOCC2)c(NC(=O)C2COc3ccccc3O2)c1 (stereo not given)	97
CCOC(=O)N1CCN(CCC(=O)Nc2cc(OC)ccc2OC)CC1	96
COc1ccc(NS(=O)(=O)c2cc(NC(=O)C3CCCCC3)ccc2N2CCOCC2)cc1	96
CCS(=O)(=O)c1ccc(O)c(NC(=O)COc2ccc(Cl)cc2)c1	95
CN(C)N(C)C(=O)C(O)(c1ccccc1)c1ccccc1	96
NC(=O)C1CCN(C(=O)COc2cccc3cccnc23)CC1	95
O=C(Nc1nnc(Cc2ccccc2)s1)c1cnccn1	99
Cc1cccc(C)c1NC(=O)C1CCCN1C(=O)OC(C)(C)C (stereo not given)	97
O=S(=O)(NCCc1ccc(F)cc1)c1cccc2cccnc12	96
CN1CCN(c2ccc(NC(=O)c3ccc4c(c3)OCCO4)cc2Cl)CC1	98
Cc1cnc(C(=O)OCC(=O)N2CCc3ccccc32)cn1	96
CCN(C(=O)Cc1nc(N)n[nH]1)C1(C(=O)Nc2ccccc2)CCCCC1	97

SMILES	percent activity (GTP binding) [%]
O=C(/C=C\c1cn(-c2ccccc2)nc1-c1cccs1)N1CCOCC1	103
CCOC(=O)C1=NOC(Cn2cc(C(C)=O)c(=O)[nH]c2=O)C1 (stereo not given)	92
Brc1cc(/C=N/n2cnnc2)oc1Br	100
Cc1ccc(C)c(NC(=O)CCC(=O)N/N=C2/CC(=O)CC(C)(C)C2)c1	96
COc1cc(N2C(=O)c3ccccc3C2=O)c(Cl)cc1C(=O)OCC(=O)N1CCOCC1	97
Cc1nc2ccccn2c1C(=O)NN=C1CCN(C)CC1	98
CNC(=O)COc1ccc(S(=O)(=O)Nc2ccccc2)cc1	98
CN(C)c1ccc2c(=O)[nH][nH]c(=O)c2c1	99
O=C(Cc1ccc(Cl)cc1)NCc1nc(-c2ccccc2)no1	91
COc1cccc(CNn2cn[nH]c2=S)c1OCc1ccccc1	95
CCc1ccc(-n2c(SCc3cc(=O)n4cc(Br)ccc4n3)nc3[nH]ncc3c2=O)cc1	94
CC(=O)C1C(c2ccc(Cl)cc2)c2c(n[nH]c2C)CC1(C)O (stereo not given)	97
CCCN(CC(=O)Nc1ccccc1C)C(=O)c1cc(=O)[nH]c2ccccc12	95
COc1cc(/C=N/NC(=S)Nc2cccnc2)cc(OC)c1O	89
O=C(O)/C=C/c1cn(-c2ccccc2)nc1-c1cccs1	89
COc1ccc(/C=N/n2c(C)cc(C)cc2=O)cc1	97
COc1ccccc1NC(=O)c1c(Br)cnn1C	95
COc1cc2c(C(=O)N3CCN(C)CC3)c(CSc3ccccc3)n(C)c2cc1Br	94
COC(=O)C1=C(C)NC(=O)CC1c1ccccc1OC (stereo not given)	99
CCOC(=O)C1CCN(S(=O)(=O)c2cc(F)ccc2OC)CC1	96
